According to ChEMBL document CHEMBL3988442, “University of Dundee, Small-Polar-MMV Screening Library” (2021):
About 65 (0.1%) of roughly 65,000 compounds showed an effect of 50% or more. For the sample, strong results were picked, then their nearest neighbours and some compounds at random.

Each compound was assayed against Tryptophan--tRNA ligase (Mycobacterium tuberculosis (strain ATCC 25618 / H37Rv)) (UniProt P9WFT3) (assay: Biochemical assay for Mt-TrpRS). Conditions: 10 µM.
Type: functional
Set-up: scale not given: direction of the effect not stated beside the values

Chain of Tryptophan--tRNA ligase (Mycobacterium tuberculosis (strain ATCC 25618 / H37Rv)) (P9WFT3 whole entry): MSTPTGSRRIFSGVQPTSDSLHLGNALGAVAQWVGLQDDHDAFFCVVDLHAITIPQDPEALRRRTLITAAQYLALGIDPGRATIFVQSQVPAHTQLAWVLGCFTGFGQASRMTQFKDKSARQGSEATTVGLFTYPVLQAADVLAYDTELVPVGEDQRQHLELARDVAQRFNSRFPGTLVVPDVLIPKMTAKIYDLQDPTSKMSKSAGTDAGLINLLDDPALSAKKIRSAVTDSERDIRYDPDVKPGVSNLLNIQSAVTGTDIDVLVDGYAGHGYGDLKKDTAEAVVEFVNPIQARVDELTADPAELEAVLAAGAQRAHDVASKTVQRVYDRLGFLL

| Structure (SMILES) | Percent Effect [%] |
| --- | --- |
| O=C(NC1CC1)N1CCC2(CC1)C(=O)NCCN2Cc1ccccc1 | -5.09 |
| Cc1nn(C)c(C)c1C1COCCN1C(=O)c1ccc(Cl)o1 (centres undefined) | 80.8 |
| CN(Cc1ccco1)[C@@H]1CN(C(=O)c2ccnnc2)C[C@@H]2CCCO[C@@H]21 | 4.52 |
| CC(=O)N1[C@H](CN(C)C)C[C@@H]2CN(C(=O)c3cccn3C)CC[C@@H]21 | -8.29 |
| CC(C)c1cc(C(=O)N2CCN(CC3CC3)[C@@H]3CS(=O)(=O)C[C@@H]32)no1 | -4.85 |
| O=C1CO[C@@H]2CN(S(=O)(=O)c3ccccc3)C[C@H]2N1CC1CC1 | 4.3 |
| Cc1occc1C(=O)N1C[C@@H]2CCCO[C@@H]2[C@H](N(C)Cc2ccco2)C1 | 1.95 |
| Cc1ccc(-c2nnc(CN3CCCCC3Cn3cncn3)o2)cc1 (centres undefined) | 3.48 |
| COCCN1C(=O)CO[C@H]2CN(S(=O)(=O)c3ccccc3)C[C@H]21 | -1.73 |
| CCn1cnnc1CNC(=O)NC(c1cccs1)C1CCCC1 (centres undefined) | 55.9 |
| COc1cccc(S(=O)(=O)NC(=O)C2CC(c3ccccc3)=NO2)c1 (centres undefined) | 0.405 |
| CCCN1CCCN(c2ccc(-n3ccc(C)n3)nn2)CC1 | -6 |
| CCCNCc1ccc(-c2ccnc3[nH]ccc23)cc1 | -1.02 |
| COc1cccc(OC)c1CNC(Cc1ccsc1)c1ccc(C)cn1 (centres undefined) | -1.02 |
| CCn1cc(S(=O)(=O)NC(=O)CCc2c[nH]c3ccccc23)cn1 | 57.5 |
| Cc1ccc(N2C[C@@H]3CN(C(=O)c4ccccc4)CCO[C@@H]3C2)nn1 | 12.7 |
| CCc1cnc(N2C[C@H]3C[C@H](C(=O)NCC(C)C)[C@@H](C2)O3)nc1 | 1.95 |
| c1ccc(CCN2CCOC(CNc3cccnn3)C2)nc1 (centres undefined) | -2.61 |
| Cc1cnn(CC2CCCN2Cc2coc(-c3cccc(F)c3)n2)c1 (centres undefined) | 4.37 |
| COc1ccccc1C1(C(=O)NCCN2CCCCC2)CCOCC1 | 73.8 |
| O=C(COc1cccc(Cl)c1)N1CCOCC1c1ncon1 (centres undefined) | 60.2 |
| CCn1cc(S(=O)(=O)NC(CO)Cc2c[nH]c3ccccc23)cn1 (centres undefined) | -4.44 |
| COCCN1CCC(NCc2ccc(F)cc2F)C1 (centres undefined) | 83.4 |
| CC(NC(=O)C1CCCCC1)c1cc(O)nc(-c2cccnc2)n1 (centres undefined) | 0.0653 |
| Fc1ccccc1CO[C@@H]1C[C@H]2CN(c3ncccn3)CCN2C1 | -4.64 |

| Structure (SMILES) | Percent Effect [%] |
| --- | --- |
| c1ccc(CN2C[C@H]3CCC[C@@]3(COCC3CC3)C2)nc1 | -0.775 |
| CCNC(=O)N(C)C(c1cccc(F)c1)c1ccccn1 (centres undefined) | 2.8 |
| CC(c1nc(C2CC2)no1)N1CCN(c2ccc(C#N)cn2)CC1 (centres undefined) | 0.106 |
| Cc1cc(CN2CCN(C(=O)NCc3cccs3)CC2)no1 | -4.93 |
| Cn1nc(C#N)c2c1CN(C(=O)c1cccnc1)CCC2 | 11.1 |
| CCNC(=O)N1C[C@@H]2OCC(=O)N(CC3CC3)[C@@H]2C1 | -1.91 |
| O=C(c1ccccc1)N1CC[C@H]2C[C@H](c3nccs3)O[C@@H]2C1 | 0.277 |
| CN1C(=O)CC(C(=O)O)C12CCN(Cc1ccc(Cl)c(F)c1)CC2 (centres undefined) | 54.6 |
| CCn1c(C(=O)N2CCN(C(=O)NC(C)C)CC2)cc2ccccc21 | 0.24 |
| CN1C(=O)CC(C(=O)O)C12CCN(Cc1ccc(Cl)c(Cl)c1)CC2 (centres undefined) | -7.74 |
| CN(Cc1nnc2n1CCC2)C(=O)c1ccc2c(c1)OCO2 | -1.84 |
| CC(C)c1nc(CN2CCC(c3ccnn3CCO)CC2)no1 | 61.5 |
| Cc1cnn(CC2CCCN2Cc2nnc(C)o2)c1 (centres undefined) | -10.6 |
| O=C(COc1cccc(Br)c1)N1CCOCC1c1ncon1 (centres undefined) | -4.77 |
| CC(=O)c1cccc(NC(=O)N(CC(F)F)C2CC2)c1 | 4.27 |
| CCc1noc(C)c1C(=O)N1CCCC1Cn1nc(C)cc1C (centres undefined) | 1.85 |
| COc1cc(Cl)ccc1C(=O)NCc1nncn1C | -10.5 |
| Cc1cccc(CN2CC[C@@H]3[C@@H]2CCN3C(=O)c2cc(C)on2)n1 | -0.968 |
| Cc1ccc(CN2CC(C(=O)NC(C)C)C3(CCOCC3)C2)s1 (centres undefined) | 0.402 |
| CC(NCc1c(C(C)C)nn(C)c1N1CCOCC1)C(=O)N(C)C (centres undefined) | 71.4 |
| CC(C)N1[C@H](CN2CCCC2)C[C@@H]2CN(C(=O)c3ccoc3)CC[C@@H]21 | 0.0969 |
| COc1ccccc1OCCc1nnc(NC(=O)C2CC23CCC3)s1 (centres undefined) | 72.7 |
| Cc1cnn(CC2CCCCN2Cc2nc(N)c3ccccc3n2)c1 (centres undefined) | 1.18 |
| c1ccc(Cn2cc(CNCC3CNc4ccnn4C3)cn2)cc1 (centres undefined) | 62.4 |
| CN(Cc1ccccc1)C(=O)CN1CCCC(Cn2cncn2)C1 (centres undefined) | 5.08 |

| Structure (SMILES) | Percent Effect [%] |
| --- | --- |
| O=C(NCc1ccco1)[C@@H]1CCO[C@@H]2CCN(c3ncccn3)C[C@@H]21 | 3.59 |
| NC(=O)CN1CCC(c2noc3cc(F)ccc23)CC1 | 76.4 |
| Cc1ccc(N2C[C@H](C(=O)N3CCOCC3)[C@@H]3CCO[C@@H]3C2)nn1 | -1.89 |
| Cn1cnnc1C1CCN(C(=O)CCOc2ccc(Cl)cc2)CC1 | 64.2 |
| CCc1nnc(CN2CCCC2Cn2cc(C)cn2)o1 (centres undefined) | 9.78 |
| N#Cc1ccc(S(=O)(=O)NC(=O)C2CC(c3ccccc3)=NO2)cc1 (centres undefined) | 0.0809 |
| COc1ccc(CN2C[C@@H]3CN(S(=O)(=O)C4CC4)C[C@@H]3C2=O)cc1 | 2.34 |
| CC(=O)N(C)C(c1cccc(F)c1)c1ccccn1 (centres undefined) | 70.3 |
| O=C(c1ccc(F)c(F)c1)N1C[C@H]2CNC[C@H]2C1 | -6.39 |
| CCN(CC)CC(=O)N(C)C(c1cccc(F)c1)c1ccccn1 (centres undefined) | 0.435 |
| c1cnc(-c2nc(CN3CCn4c(nnc4C4CC4)C3)cs2)nc1 | -3.46 |
| COCCN1CCC(NCc2cc(F)ccc2F)C1 (centres undefined) | 12.2 |
| O=C1C[C@H]2[C@@H](CCN2C(=O)c2ccoc2)N1CCN1CCOCC1 | 2.55 |
| CC(C(=O)NCc1ccc(N2CCCCCC2)nc1)S(C)(=O)=O (centres undefined) | -1.98 |
| CCN(c1ccc(C(=O)N2CCCC2c2cnn(C)c2)cn1)C(C)C (centres undefined) | 64.8 |
| CS(=O)(=O)N1CC[C@]2(O)CCN(c3cc(C#N)ccn3)C[C@@H]2C1 | -1.89 |
| Cc1ncsc1C(=O)NC1CCN(CCC(N)=O)CC1 | 0.56 |
| COC(=O)c1ncccc1N1CCCCC1 | 0.136 |
| CN1CCc2nc(C3CCCN(S(=O)(=O)N4CCCC4)C3)ncc2C1 (centres undefined) | -5.94 |
| CN(C)c1ncccc1CNC(=O)N1CCCC1CN1CCCC1 (centres undefined) | 67.8 |
| CC(C)(C)c1nc(CN2CCC(c3ccnn3CCO)CC2)no1 | 23.6 |
| Cc1cccc(C)c1OCCC(=O)N1CCC(c2nncn2C)CC1 | 3.92 |
| c1cnc(N2CC[C@@H]3[C@@H]2CCN3Cc2cccs2)nc1 | -3.73 |
| c1cncc(CN2CCO[C@H]3[C@H](OCCN4CCCC4)CC[C@@H]32)c1 | 2.57 |
